# Measured values published in PubChem BioAssay (Tox21).
# Values joined by “and” are separate entries in the source; they are usually repeats but may differ in a detail not shown here. Identical values can stand only once. Results filed as inconclusive are left out. Unmarked numbers belong to inactive results. Active and inactive are the calls of the source. Calls come from the whole dose curve; as a rule, active = well fitted cell-killing curve with a large enough effect in the repeat runs (not every such curve was filed as active); inconclusive = weak or mixed curves, or effect the other way; inactive = no such curve, though single readings can be large or run the other way.
# Assay: qHTS assay to identify small molecule antagonists of the estrogen related receptor signaling pathway with the pleiotropic PPARgamma coactivator (PGC) from Tox21 10K library - cell viability counter screen (AID 1224840); note: nearly all actives have a fitted effect of over 40% in size
# Conditions: PGC/ERR reporter cells viability, CellTiter-Fluor, 17.5 h; series mostly up to 92.4 µM; viability change, negative = cytotoxic: at the top concentration
# Excerpt: National Center for Advancing Translational Sciences [NCATS]
# NIH Chemical Genomics Center [NCGC]
# U.S. Environmental Protection Agency [EPA]
# National Institutes of Environmental Health Sciences [NIEHS]
# National Toxicology Program [NTP]
# U.S. Food and Drug Administration [FDA]
# Estrogen related receptors (ERRs), the first orphan nuclear receptors discovered, play an important role in the control of cellular energy metabolism. ERRs are required for high-energy production in response to the environmental challenges. The pleiotropic PPARgamma coactivator (PGC) is a major partner of ERR and a key regulator in energy homeostasis. Together they have been implicated in the etiology of metabolic disorders such as Type 2 diabetes and metabolic syndrome. ERR-alpha was also identified as an adverse marker for breast cancer progression; ERR-alpha-positive tumors have a poor prognosis. To screen and to identify environmental compounds that perturb the ERR and PGC/ERR signaling pathways could provide valuable information for potential therapeutic or preventive measures in the treatment of metabolic disease. To differentiate true PGC/ERR antagonists or agonist from cytotoxic substances, the assay is multiplexed with cell viability assay.
# Tox21 Assay Protocol Summary:
# The PGC/ERR cells were dispensed at 2,000 cells/5 ul/well in 1536-well white plates using a Multidrop dispenser. After the assay plates were incubated at a 37 C/5% CO2 incubator for 6 hours, 23 nL of compounds dissolved in DMSO, positive and negative controls or DMSO only was transferred to the assay plate by a pin tool. The plates were incubated at 37 C for 17.5 hours. 1 ul/well of CellTiter-Fluor reagent was added into the assay plates using a Flying Reagent Dispenser. After 30-minute incubation at 37 C/5% CO2, the fluorescence intensity in the plates was measured using a ViewLux plate reader.
# % is set by controls: 0 for no effect and ±100 for the full control effect; potency is the fitted concentration of half-maximal effect.
Compound,Potency,"viability change, negative = cytotoxic"
Oc1ccc(C2(c3ccc(O)cc3)CC3CC2C2CCCC32)cc1 (stereo not given),58.7 µM (active),
Clc1ccc(C(Cn2ccnc2)OCc2ccc(Sc3ccccc3)cc2)c(Cl)c1 (stereo not given),,0.236% [at 42.5 µM]
CCCCCCCCOC(=O)c1ccc(O)cc1,inactive,
CCCCN(CCCC)C(=O)N(CCCC)CCCC,,-1.35%
Cc1cc(C2CCCCC2)n(O)c(=O)c1,26.6 µM (active),
CCC(CN)=C(c1ccccc1)c1ccccc1,,-15.1% [at 42.5 µM]
CCCCCCCCCCCC[N+](C)(C)CCCCCCCCCCCC,27.3 µM (active),
CCc1cc(SCc2sc(-c3ccc(C(F)(F)F)cc3)nc2CN2CCN(c3ccc(OC)cc3)CC2)ccc1OCC(=O)O,34.4 µM (active),
[Cl][Bi]([Cl])([c]1ccccc1)([c]1ccccc1)[c]1ccccc1,6.08 µM (active),
NC(=O)NS(=O)(=O)c1ccc(N)cc1,,3.34% [at 42.5 µM]
O=C(O)c1ccc(Cl)c(Cl)c1,,5.17%
CCCCC(CC)CN=C(N)NC(N)=NCCCCCCN=C(N)NC(N)=NCC(CC)CCCC (stereo not given),16.8 µM (active),
COCCCC/C(=N\OCCN)c1ccc(C(F)(F)F)cc1,,6.39% [at 42.5 µM]
CSc1ccc(/C=C2/C(C)=C(CC(=O)O)c3cc(F)ccc32)cc1,,-9.44% [at 42.5 µM]
C=CC(=O)OCC(CO)(COC(=O)C=C)COC(=O)C=C,6.13 µM (active) and 12.2 µM (active),
Cc1ccc(O)c2ncccc12,23.7 µM (active),
NC(=O)N1C(=O)C(C(=O)c2cc(Cl)cs2)c2cc(F)c(Cl)cc21 (stereo not given),30.6 µM (active),
CCCCCCCCS(=O)C(C)Cc1ccc2c(c1)OCO2 (stereo not given),,-11.9%
CCN(C(=O)N(CC)c1ccccc1)c1ccccc1,,-13.8%
Clc1ccc2cc3ccccc3cc2c1,,-12.8%

Compound,Potency,"viability change, negative = cytotoxic"
O=S1(=O)CC(Cl)(Cl)C(Cl)(Cl)C1,9.69 µM (active),
CC(C)OC(=O)c1cc2c(OCC(O)CNC(C)(C)C)cccc2[nH]1 (stereo not given),,-15.4% [at 42.5 µM]
CCCCCCCC(=O)[O-].CCCCCCCC(=O)[O-].[Zn+2],,1.4% [at 42.5 µM]
O=C(c1ccc(O)cc1O)c1ccc(O)cc1O,inactive,
O=C(c1ccc(F)cc1)C1CCN(CCn2c(=O)[nH]c3ccccc3c2=O)CC1,,-15.2% [at 42.5 µM]
C[n+]1cc2c3c(ccc2c2ccc4cc5c(cc4c21)OCO5)OCO3,3.26 µM (active),
CCCCCCCCCCCCCCCS(=O)(=O)Oc1ccccc1,,-0.43% [at 42.5 µM]
O=C(NO)C1(NS(=O)(=O)c2ccc(Oc3ccc(F)cc3)cc2)CCOCC1,,-18.4%
Cc1cccc(N(C)C(=S)Oc2ccc3c(c2)C2CCC3C2)c1 (stereo not given),,-0.981% [at 42.5 µM]
C=C(C)C(=O)OCC[N+](C)(C)C,,2.87%
CN1CCN(CCC(=O)N2c3ccccc3Sc3ccc(C(F)(F)F)cc32)CC1,29.8 µM (active),
CCCCCCCC[N+](CCCCCCCC)(CCCCCCCC)CCCCCCCC,21.6 µM (active),
O=C(N/N=C/c1ccccc1O)c1ccncc1,,-14% [at 42.5 µM]
CNC(=O)c1ccccc1,,-6.34%
Oc1ccc(N=Nc2ccccc2)cc1,27.7 µM (active),
Cc1c(C)c2c(c(C)c1O)CCC(C)(COc1ccc(CC3SC(=O)NC3=O)cc1)O2 (stereo not given),,1.77% [at 42.5 µM]
CCOC(=O)O[C@]1(C(=O)OCCl)CC[C@H]2[C@@H]3CCC4=CC(=O)C=C[C@]4(C)[C@H]3[C@@H](O)C[C@@]21C,,2.83% [at 42.5 µM]
Cc1cccc2c1cc1ccc3cccc4ccc2c1c34,,19.2%
NC(=O)C1(N2CCCCC2)CCN(CCCN2c3ccccc3CCc3ccc(Cl)cc32)CC1,26.6 µM (active),
Oc1cccc(-c2c3nc(c(-c4cccc(O)c4)c4ccc([nH]4)c(-c4cccc(O)c4)c4nc(c(-c5cccc(O)c5)c5ccc2[nH]5)CC4)C=C3)c1,10.6 µM (active),
